Measured values reported in PubChem BioAssay (NCATS).
Inconclusive results are not listed. Unmarked numbers belong to inactive results. The call rests on the fitted dose curve; in most records, active means well fitted cell-killing curve with a large enough effect; inconclusive means small, poorly fitted or top-dose-only effect; inactive means no such curve, though single readings can be large or run the other way.

Test: qHTS of pediatric cancer cell lines to identify multiple opportunities for drug repurposing: Primary screen for Rh41 cells (AID 1347108);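 further: luminescence drop marks cytotoxic hits; nearly all actives have a fitted effect of over 70% in size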
Settings: Rh41 rhabdomyosarcoma viability, CellTiter-Glo luminescence, 48 h; series mostly up to 46 µM; activity change, negative = cytotoxic: at the top concentration
Procedure, shortened: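 Luminescence from CellTiter-Glo served as readout of metabolically active cells after 48 h compound exposure. Titrations: MIPE 11-point, from 0.78 nM; NPC 8-point, from 0.59 nM (final). Concentration-response curves came straight from the primary screen.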

| SMILES | activity change, negative = cytotoxic [%] |
| --- | --- |
| Cc1cc(-n2nc3ccc(Cl)cc3n2)c(O)c(C(C)(C)C)c1 | 34.4 |
| CCS(=O)(=O)CCn1c([N+](=O)[O-])cnc1C | 13.6 |
| CCCCCCCCCCC(CO)CCCCCCCC (stereo not drawn) | 28.1 |
| O=C(O)C(S)C(S)C(=O)O (stereo not drawn) | 26.7 |
| COc1ccc(-c2cc(=O)c3c(O)cc(O[C@@H]4O[C@H](CO[C@@H]5O[C@@H](C)[C@H](O)[C@@H](O)[C@H]5O)[C@@H](O)[C@H](O)[C@H]4O)cc3o2)cc1O | 28.2 |
| CC(C)(C)C(=O)OCOC(=O)[C@@H]1N2C(=O)[C@@H](NC(=O)[C@H](N)c3ccccc3)[C@H]2SC1(C)C | 33.5 |
| O=C(NCCCN1CCOCC1)c1ccc(Cl)cc1 | 12 |
| C/C=C/C(=O)N(CC)c1ccccc1C | 13.2 |
| NC(=O)CCCCC1CCSS1 (stereo not drawn) | 20.6 |
| C[C@@H](N)C(=O)O | 2.42 |
| CC1CC(OC(=O)c2ccccc2O)CC(C)(C)C1 (stereo not drawn) | 6.43 |
| NS(=O)(=O)c1cc(-c2nn[nH]n2)c(NCc2cccs2)cc1Cl | 23.7 |
| COc1ccccc1Oc1c(NS(=O)(=O)c2ccc(C(C)(C)C)cc2)nc(-c2ncccn2)nc1OCCO | 9.81 |
| CCCNC(C)C(=O)Nc1c(C)csc1C(=O)OC (stereo not drawn) | 14 |
| NCc1ccc(S(N)(=O)=O)cc1 | 9.94 |
| Cc1c(N(C)C)c(=O)n(-c2ccccc2)n1C | 21 |
| CN(C/C=C/C#CC(C)(C)C)Cc1cccc2ccccc12 | 8.85 |

| SMILES | activity change, negative = cytotoxic [%] |
| --- | --- |
| CC(=O)[C@@]1(O)CC[C@H]2[C@@H]3C[C@H](C)C4=CC(=O)C=C[C@]4(C)[C@@]3(F)[C@@H](O)C[C@@]21C | 14.8 |
| NC(=O)NS(=O)(=O)c1ccc(N)cc1 | 24.7 |
| CCOC(=O)[C@H](CCc1ccccc1)N[C@@H](C)C(=O)N1Cc2cc(OC)c(OC)cc2C[C@H]1C(=O)O | 21.2 |
| CC[N+](CC)(CC(=O)Nc1c(C)cccc1C)Cc1ccccc1 | 12.3 |
| COC(=O)c1cccnc1 | 15.8 |
| O=C1c2ccccc2S(=O)(=O)N1CCCCN1CCN(c2ncccn2)CC1 | 8.71 |
| Cc1c(I)c(=O)n(-c2ccccc2)n1C | 16.2 |
| Cn1c(=O)c2c(ncn2CCO)n(C)c1=O | -5.33 |
| COC(=O)N/N=C/c1c[n+]([O-])c2ccccc2[n+]1[O-] | -2.16 |
| O=C(OOC(=O)c1ccccc1)c1ccccc1 | 22.7 |
| NC(=O)c1ccc([N+](=O)[O-])cc1Cl | 11.3 |
| C[C@@H]1O[C@@H](OC[C@H]2O[C@@H](Oc3c(-c4ccc(O)c(O)c4)oc4cc(O)cc(O)c4c3=O)[C@H](O)[C@@H](O)[C@@H]2O)[C@H](O)[C@H](O)[C@H]1O | 28.4 |
| CN1C(=O)CC(c2ccccc2)C1=O (stereo not drawn) | 4.91 |
| C[N+](C)(C)CC(O)CC(=O)[O-] (stereo not drawn) | -10.4 |
| CCN(CC)C(=O)c1cccc(C)c1 | 33.7 |
| CCCC(O)C(CC)CO (stereo not drawn) | 31.5 |
